Source: the supplement of paper PMC8975748
Where a name gives a salt, the structure may show the parent alone.

system: Saccharomyces cerevisiae BY4741 SeMeCo community; experiment: z-score of subpopulation abundance vs DMSO median, subpopulation auxotrophic for HL; higher = larger share of this subpopulation than in DMSO controls; settings: 10 µM; 24 h; SM minimal medium; subpopulation (auxotrophy): HL
Experimental: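 Fluorescent four-plasmid SeMeCo (self-establishing metabolically cooperating S. cerevisiae BY4741 community; plasmids pH-mRuby2, pL-mWasabi, pU-eCFP, pM-TagRFP657) was grown 24 h in minimal SM medium with each Selleck FDA-approved drug at 10 µM in 384-well plates. Cells were fixed and imaged by high-content confocal microscopy. For each auxotrophic subpopulation (and the prototroph), a z-score gives the deviation from the DMSO vehicle-control population median.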

Row | SMILES | z-score of subpopulation abundance
1 | Cc1ccc(C(=O)C(C)CN2CCCCC2)cc1 (stereo not given) [Tolperisone HCl] | -0.34
2 | CO[C@@H]1[C@@H](O[C@@H]2O[C@H](C)[C@@H](O[C@H]3C[C@@](C)(O)[C@@H](O)[C@H](C)O3)[C@H](N(C)C)[C@H]2O)[C@@H](CC=O)C[C@@H](C)[C@@H](O[C@H]2CC[C@H](N(C)C)[C@@H](C)O2)/C=C/C=C/C[C@@H](C)OC(=O)C[C@H]1OC(C)=O [Acetylspiramycin (ASPM)] | 1.77
3 | OCc1ccccc1O[C@@H]1O[C@H](CO)[C@@H](O)[C@H](O)[C@H]1O [Salicin] | -0.58
4 | CN1C(C(=O)Nc2ccccn2)=C(O)c2ccccc2S1(=O)=O [Piroxicam] | -0.37
5 | CC1=C(C(=O)OCCN(Cc2ccccc2)c2ccccc2)C(c2cccc([N+](=O)[O-])c2)C(P2(=O)OCC(C)(C)CO2)=C(C)N1 (stereo not given) [Efonidipine] | 0.79
6 | Clc1ccccc1C(c1ccccc1)(c1ccccc1)n1ccnc1 [Clotrimazole] | 3.58
7 | Cc1ccc(Cl)c(Nc2ccccc2C(=O)O)c1Cl [Meclofenamate Sodium] | -0.49
8 | CO/N=C(/C(=O)N[C@@H]1C(=O)N2C(C(=O)OCOC(=O)C(C)(C)C)=C(C)CS[C@H]12)c1csc(N)n1 [Cefetamet pivoxil hydrochloride] | 1.33
9 | Cc1nccn1CC1CCc2c(c3ccccc3n2C)C1=O (stereo not given) [Ondansetron Hydrochloride Dihydrate] | -0.09
10 | CCCCOc1ccc(CC(=O)NO)cc1 [Bufexamac] | -0.85
11 | C[C@]12CC[C@@H]3c4ccc(O)cc4CC[C@H]3[C@@H]1C[C@@H](O)[C@@H]2O [Estriol] | -0.01
12 | O=C(CCCN1CC=C(n2c(=O)[nH]c3ccccc32)CC1)c1ccc(F)cc1 [Droperidol] | 0.21
13 | CC[C@H](C)C(=O)O[C@H]1C[C@H](O)C=C2C=C[C@H](C)[C@H](CC[C@@H](O)C[C@@H](O)CC(=O)O)[C@H]21 [Pravastatin] | 0.42
14 | C#C[C@]1(O)CC[C@H]2[C@@H]3CCC4=Cc5oncc5C[C@]4(C)[C@H]3CC[C@@]21C [Danazol] | -0.13
15 | COCCCN1CCC(NC(=O)c2cc(Cl)c(N)c3c2OCC3)CC1 [Prucalopride Succinate] | 0.16
16 | O=c1ccc2cc(O)c(O)cc2o1 [Esculetin] | 2.44
17 | CCN(CC)CCNC(=O)c1cc(S(C)(=O)=O)ccc1OC [Tiapride Hydrochloride] | 0.93
18 | O=C1c2cccc3c2[C@H](CCC3)CN1[C@@H]1CN2CCC1CC2 [Palonosetron] | -0.45
19 | CC(C)(C)CC(C)(C)c1ccc(OCCOCC[N+](C)(C)Cc2ccccc2)cc1 [Benzethonium Chloride] | -0.38
20 | C=C1CCC2C(C)(CO)C(O)CCC2(C)C1CC=C1C=COC1=O (stereo not given) [Dehydroandrographolide] | 1.67

Row | SMILES | z-score of subpopulation abundance
21 | CCCc1nc(C)c2c(=O)nc(-c3cc(S(=O)(=O)N4CCN(CC)CC4)ccc3OCC)[nH]n12 [Vardenafil HCl Trihydrate] | -0.13
22 | Cc1ncc([N+](=O)[O-])n1CC(O)CCl (stereo not given) [Ornidazole] | 0.53
23 | Cc1c[nH]c(=O)[nH]c1=O [Thymine] | -0.04
24 | Oc1cccc(O)c1 [Resorcinol] | -0.43
25 | COc1ccc(Cl)cc1C(=O)NCCc1ccc(S(=O)(=O)NC(=O)NC2CCCCC2)cc1 [Glyburide (Glibenclamide)] | 1.09
26 | COC(=O)Nc1nc2cc(C(=O)c3ccc(F)cc3)ccc2[nH]1 [Flubendazole] | 0.98
27 | CCN(CC)C(=O)[C@@]1(c2ccccc2)C[C@H]1CN [Levomilnacipran Hydrochloride] | -0.6
28 | COC(=O)C1=C(C)NC(C)=C(C(=O)OCC(C)C)C1c1ccccc1[N+](=O)[O-] (stereo not given) [Nisoldipine] | 0.67
29 | CCn1cc(C(=O)O)c(=O)c2ccc(C)nc21 [Nalidixic acid] | -0.13
30 | C[N+]1(C)[C@@H]2C[C@@H](OC(=O)C(O)(c3cccs3)c3cccs3)C[C@H]1[C@@H]1O[C@@H]12 [Tiotropium Bromide hydrate] | -0.52
31 | CC[C@H](C)C(=O)O[C@H]1C[C@H](O)C=C2C=C[C@H](C)[C@H](CC[C@@H](O)C[C@@H](O)CC(=O)O)[C@H]21 [Pravastatin sodium] | 0.84
32 | CC1(C)S[C@@H]2[C@H](NC(=O)[C@H](N)c3ccccc3)C(=O)N2[C@H]1C(=O)OCOC(=O)[C@@H]1N2C(=O)C[C@H]2S(=O)(=O)C1(C)C [Sultamicillin Tosylate] | 0.21
33 | CCN1CCCC1CNC(=O)c1cc(S(=O)(=O)CC)c(N)cc1OC (stereo not given) [Amisulpride] | -0.73
34 | Cc1ncc([N+](=O)[O-])n1CCOC(=O)c1ccccc1 [Metronidazole Benzoate] | -0.69
35 | CO[C@H]1C[C@@H]2CC[C@@H](C)[C@@](O)(O2)C(=O)C(=O)N2CCCC[C@H]2C(=O)O[C@H]([C@H](C)C[C@@H]2CC[C@@H](OP(C)(C)=O)[C@H](OC)C2)CC(=O)[C@H](C)/C=C(\C)[C@@H](O)[C@@H](OC)C(=O)[C@H](C)C[C@H](C)/C=C/C=C/C=C/1C [Ridaforolimus (Deforolimus, MK-8669)] | 13.8
36 | C[C@@H](NCCCc1cccc(C(F)(F)F)c1)c1cccc2ccccc12 [Cinacalcet HCl] | 1.05
37 | CCC[C@@H]1C[C@@H](C(=O)N[C@@H]([C@H]2O[C@H](SC)[C@H](O)[C@@H](O)[C@H]2O)[C@H](C)Cl)N(C)C1 [Clindamycin HCl] | 0.26
38 | COc1cc2c(cc1OC)[C@@H]1Cc3ccc(OC)c(OC)c3CN1CC2 [Rotundine] | 0.52
39 | Cc1cccc(C)c1NC(=O)C1CCCCN1C (stereo not given) [Mepivacaine] | -0.24
40 | C[C@H]1COc2c(N3CCN(C)CC3)c(F)cc3c(=O)c(C(=O)O)cn1c23 [Levofloxacin] | -0.59
